{"source": "PubChem BioAssay AID624483", "about": "(NMMLSC, 2012)", "note": "The campaign covered roughly 360,000 compounds. About 11,000 (3.1%) were called active. Another 2% or so got no clear call; they are omitted. This is one part of a sample in which actives are shown more often than they occur. Unmarked numbers belong to inactive results. Rule as the data show it: active = fluorescence intensity above about 16000; inconclusive = no clear call, values can overlap the other calls; inactive = below that.", "data": [{"assay": "compound fluorescence in toxin protease inhibitor counterscreen, primary screen, artefact control for toxin protease inhibitor project, biochemical, multiplex microsphere, HTS (AID 624483)", "conditions": "compound autofluorescence counterscreen, microsphere flow cytometry; stronger effect = higher value", "values": [{"smiles": "CN1CC(c2ccccc2)C2(COc3ccccc3C2=O)C12C(=O)Nc1ccccc12", "note": "(stereo not drawn)", "fluorescence intensity": "16700 (active)"}, {"smiles": "Cc1ccccc1CSc1nnc(CCCCCNC(=O)OC(C)(C)C)o1", "fluorescence intensity": 3660}, {"smiles": "COc1cc(C(=O)NN(CCC#N)C2=NS(=O)(=O)c3ccccc32)cc(OC)c1OC", "fluorescence intensity": 4420}, {"smiles": "COC(=O)c1ccc(CNC(=O)c2ccc3oc(C(C)C)nc3c2)cc1", "fluorescence intensity": 6320}, {"smiles": "CN(CC(O)COc1ccc(S(=O)(=O)N2CCOCC2)cc1Cl)C1CCCCC1", "note": "(stereo not drawn)", "fluorescence intensity": 4510}, {"smiles": "CN(C)c1nc(N)nc(Cn2nnc(-c3ccc(C(F)(F)F)cc3)n2)n1", "fluorescence intensity": 5180}, {"smiles": "CC(=O)Nc1ccc(-c2ccnc3c2CC(C(=O)NC(C)C)O3)cc1", "note": "(stereo not drawn)", "fluorescence intensity": 3750}, {"smiles": "Cc1ccc(-n2c(Cc3cccs3)nnc2SCC(=O)OC(C)C)cc1", "fluorescence intensity": "23800 (active)"}, {"smiles": "CCOC(=O)Nc1ccc2c(c1)N(C(=O)CCN1CCN(CCO)CC1)c1ccccc1CC2", "fluorescence intensity": 5290}, {"smiles": "N=C1c2ccccc2-c2ccccc21", "fluorescence intensity": 3590}, {"smiles": "COc1ccc(CC(=O)NCc2nnc(SCC(=O)Nc3nccs3)n2C)cc1", "fluorescence intensity": 4710}, {"smiles": "CC(C)CCNC(=O)CCNS(=O)(=O)c1ccc(Cl)cc1", "fluorescence intensity": "19700 (active)"}, {"smiles": "Cc1cc(OCC(=O)N(C)c2c(N)n(Cc3ccccc3)c(=O)[nH]c2=O)c(C(C)C)cc1Cl", "fluorescence intensity": 5120}, {"smiles": "Cc1cc(=O)oc2c3c(cc(OCC(=O)NCC(O)c4ccccc4)c12)OC(C)(C)CC3", "note": "(stereo not drawn)", "fluorescence intensity": 5100}, {"smiles": "O=C(Nc1ccc(Cl)cc1)C1Cc2c(-c3ccc4c(c3)OCO4)ccnc2O1", "note": "(stereo not drawn)", "fluorescence intensity": 3410}, {"smiles": "CCC(C)(C)c1ccc(Oc2ccc(NC(=O)COC(=O)C3=COCCO3)cc2)cc1", "fluorescence intensity": "21300 (active)"}, {"smiles": "COc1cc(C2C3C(=O)N(c4ccccc4)C(=O)C3ON2c2ccccc2)ccc1O", "note": "(stereo not drawn)", "fluorescence intensity": 3690}, {"smiles": "CCOC(=O)c1ccc(-c2ccc3ncnc(N(C)Cc4sccc4C)c3c2)o1", "fluorescence intensity": 3710}, {"smiles": "Clc1ccccc1SCc1nc2ccccc2[nH]1", "fluorescence intensity": "24700 (active)"}, {"smiles": "CCOc1ccc(NC(=O)N(CCC(C)C)C(C)c2ccco2)cc1", "note": "(stereo not drawn)", "fluorescence intensity": 2150}, {"smiles": "Cc1cccc(N)c1SC1CCCCC1O", "note": "(stereo not drawn)", "fluorescence intensity": 2470}, {"smiles": "Cc1ccccc1CSc1nnc(-c2cccnc2)n1N", "fluorescence intensity": 2660}, {"smiles": "CN1CCN(C(=O)N2c3ccccc3CCc3ccccc32)CC1", "fluorescence intensity": 4530}, {"smiles": "Cn1c(NC(=O)c2ccco2)c(-c2ccccc2Cl)c(=O)c2ccccc21", "fluorescence intensity": 5600}, {"smiles": "COCCNC(=O)c1ccc(Cn2c(SCC(=O)NCC3CCCO3)nc3ccc(Br)cc3c2=O)cc1", "note": "(stereo not drawn)", "fluorescence intensity": 5480}, {"smiles": "CCN(CC)Cc1c(C(=O)OC)nnn1-c1nonc1N", "fluorescence intensity": 2240}, {"smiles": "C=CCN1C2CCCC1CC(NC(=S)Nc1cccc(OC)c1)C2", "note": "(stereo not drawn)", "fluorescence intensity": 4340}, {"smiles": "CC(C)(O)C#Cc1ncc(C(F)(F)F)cc1Cl", "fluorescence intensity": 4380}, {"smiles": "Cc1ccc(C(C)NC(=O)Cn2nc(C)c([N+](=O)[O-])c2C)cc1", "note": "(stereo not drawn)", "fluorescence intensity": 8570}, {"smiles": "CCOC(=O)C1(C)CCCN(C(=O)c2cccc(Cl)c2)C1", "note": "(stereo not drawn)", "fluorescence intensity": 3450}, {"smiles": "O=C(NCC(c1cccs1)N1CCOCC1)c1cc(-c2ccccn2)nc2ccccc12", "note": "(stereo not drawn)", "fluorescence intensity": 4740}, {"smiles": "CC(=O)N(O)CCCCCNC(=O)CCC(=O)N(O)CCCCCNC(=O)CCC(=O)N(O)CCCCCNC(=O)CCC(=O)O", "fluorescence intensity": 3470}, {"smiles": "CCN(CC)C(=O)CSc1ncnc2c1cnn2-c1ccccc1", "fluorescence intensity": 3150}, {"smiles": "O=C(NCCCN1CCCCC1)c1ccc2c(c1)NC(=O)C(N1CCOCC1)S2", "note": "(stereo not drawn)", "fluorescence intensity": "20400 (active)"}, {"smiles": "CCn1ncc(C2=NOC(C(=O)N3CCN(c4ccccc4)CC3)C2)c1C", "note": "(stereo not drawn)", "fluorescence intensity": 9650}, {"smiles": "CC(C)C[C@@H](N)c1nnc(SCC(=O)c2ccc(Cl)cc2)o1", "fluorescence intensity": 9640}, {"smiles": "C=CCNCCCCOc1ccccc1", "fluorescence intensity": 2600}, {"smiles": "Cc1ccc(S(=O)(=O)C2(S(=O)(=O)c3ccc(C)cc3)CCCC2)cc1", "fluorescence intensity": 6800}, {"smiles": "COc1cccc(-n2c(=S)sc3c(=O)n(-c4ccccc4C)c(SCC(=O)O)nc32)c1", "fluorescence intensity": 3210}, {"smiles": "O=C(NNc1cc(Cl)ccc1Cl)c1cccnc1Cl", "fluorescence intensity": 4240}, {"smiles": "Cc1cccc(C)c1N1CCN(S(=O)(=O)N2CCOCC2)CC1", "fluorescence intensity": "23800 (active)"}, {"smiles": "CC(C)CNC(=S)NNC(=O)c1nn(C)cc1Cl", "fluorescence intensity": 8820}, {"smiles": "Cc1ccc(-c2nc3c(Cl)cc(C(F)(F)F)cn3c2Cc2cccc(Cl)c2)cc1", "fluorescence intensity": 5350}, {"smiles": "C=CCc1cccc2cc(C(=O)OCC)c(=O)oc12", "fluorescence intensity": 2480}, {"smiles": "Cc1c(C(=O)NCC2CC2)sc(=O)n1Cc1cccc(F)c1", "fluorescence intensity": 5240}, {"smiles": "CNC(=S)N1N=C(c2ccccc2)CC1c1ccc(Br)cc1", "note": "(stereo not drawn)", "fluorescence intensity": "23900 (active)"}, {"smiles": "Cc1ccc(Oc2ccc3c(c2)C(=O)N(c2cccc4cccnc24)C3=O)cc1", "fluorescence intensity": "21000 (active)"}, {"smiles": "CC(=O)c1c(Nc2ccccc2)sc(C(=O)c2ccccc2)c1C", "fluorescence intensity": 2060}, {"smiles": "CCC(=NCCCO)c1c(O)n(-c2ccc(OC)cc2)c(=O)[nH]c1=O", "fluorescence intensity": 3280}, {"smiles": "O=C(NCCCN1CCCCC1)C1CC(=O)N(CCc2ccccc2)C1", "note": "(stereo not drawn)", "fluorescence intensity": 5320}, {"smiles": "Cc1nnc2sc(-c3ccco3)nn12", "fluorescence intensity": "20800 (active)"}, {"smiles": "Cc1cc(=O)oc2cc(OC(C)C(=O)Nc3ccc(N4CCOCC4)cc3)ccc12", "note": "(stereo not drawn)", "fluorescence intensity": "22000 (active)"}, {"smiles": "CC(=O)c1cccc(-c2cnc3c(NC=O)cc(-c4cccc(C(=O)N(C)C)c4)cn23)c1", "fluorescence intensity": 4000}, {"smiles": "COc1ccc(OC)c(CN2C(=O)CCC2(C)c2nnnn2Cc2ccccc2)c1", "note": "(stereo not drawn)", "fluorescence intensity": 5850}, {"smiles": "CCCc1ccc(C(O)c2ncc(-c3cccc(OC)c3)[nH]2)cc1", "note": "(stereo not drawn)", "fluorescence intensity": 3420}, {"smiles": "CC1(C(=O)NS(=O)(=O)c2cccc(F)c2)CCN1C(=O)Cc1cc(F)ccc1F", "note": "(stereo not drawn)", "fluorescence intensity": 3880}, {"smiles": "CC(Oc1ccc(Cl)cc1Cl)C(=O)/C=C/N(C)C", "note": "(stereo not drawn)", "fluorescence intensity": "18300 (active)"}, {"smiles": "CCCC1NC(=O)NC(C)=C1C(=O)OCC", "note": "(stereo not drawn)", "fluorescence intensity": "20200 (active)"}, {"smiles": "CC12CCC(=O)C=C1CCC1C2C(O)CC2(C)C1CCC2(O)C(O)CO", "note": "(stereo not drawn)", "fluorescence intensity": 5610}, {"smiles": "COC(=O)CN1C(=O)C2(C(C(=O)OC)=C(N)Oc3ccccc32)C2=C1CC(C)(C)CC2=O", "note": "(stereo not drawn)", "fluorescence intensity": "23500 (active)"}, {"smiles": "Cc1cccc(/C(N)=N/OC(=O)c2ccccc2Cl)c1", "fluorescence intensity": 2520}, {"smiles": "O=C(COc1ccc(-c2ccccc2)cc1)NN=C1CCCC1", "fluorescence intensity": 4340}, {"smiles": "COC(=O)c1ccc(C)c(NC(=O)Cn2c(C)csc2=O)c1", "fluorescence intensity": 3770}, {"smiles": "COCCCn1c(SCc2cccc(OC)c2)nc2cc(OC)c(OC)cc2c1=N", "fluorescence intensity": "23400 (active)"}, {"smiles": "O=C(c1ccc(Cl)c([N+](=O)[O-])c1)N1CCN(c2ccccc2)CC1", "fluorescence intensity": 4410}, {"smiles": "CCCN(CCC)C(=S)Nc1cc(C(=O)OC)ccc1C(=O)OC", "fluorescence intensity": 2240}, {"smiles": "Cc1cn([C@H]2C[C@H](O)[C@@H](/C=C/C(=O)NCCCc3ccccc3)O2)c(=O)[nH]c1=O", "fluorescence intensity": 4330}, {"smiles": "CC(c1ccccn1)N(C)C(=O)c1ccc2nc(Cc3cccc(Cl)c3)oc2c1", "note": "(stereo not drawn)", "fluorescence intensity": 5500}, {"smiles": "CCOC(=O)c1c(C)c(C(=O)NCCc2ccc(S(N)(=O)=O)cc2)c(C)n1CC", "fluorescence intensity": "22600 (active)"}, {"smiles": "O=C(OC1CC2CC1[C@H]1CCCCN1C2=O)N1CCOCC1", "note": "(stereo partly drawn)", "fluorescence intensity": 5270}, {"smiles": "COc1ccccc1NC(=O)c1c(Br)cnn1C", "fluorescence intensity": 2020}, {"smiles": "COc1ccc(Cl)cc1NC(=O)CN(C)C(=O)c1ccc2n[nH]nc2c1", "fluorescence intensity": 7700}, {"smiles": "Fc1ccc(-c2ccc(-c3nn4c(-c5ccco5)nnc4s3)o2)cc1", "fluorescence intensity": 3990}, {"smiles": "O=C(Nc1ccc2c(c1)OCCO2)C(C1CC1)N1CCC(Cc2ccccc2)CC1", "note": "(stereo not drawn)", "fluorescence intensity": 5440}, {"smiles": "c1cc(-c2ccc3[nH]ccc3c2)n2ccnc2c1", "fluorescence intensity": 3500}, {"smiles": "O=CNc1cc(-c2ccc(C(=O)N3CCOCC3)cc2)cn2c(-c3ccc(F)cc3)cnc12", "fluorescence intensity": 4100}, {"smiles": "CCn1c(SCC(=O)Nc2sc(C)c(C)c2C#N)nnc1C1CC1", "fluorescence intensity": 4370}, {"smiles": "CC(=O)N/N=C(\\C)c1ccc(Br)cc1Br", "fluorescence intensity": 4300}, {"smiles": "CC(C)OC(=O)CN1C(=O)C(=O)c2ccccc21", "fluorescence intensity": "22400 (active)"}, {"smiles": "O=C(NCC(=O)N1CCC2(CC1)NCCc1[nH]cnc12)c1ccc(Br)cc1", "fluorescence intensity": 4440}, {"smiles": "COc1cc2ccccc2cc1C(=O)Nc1ccccc1C", "fluorescence intensity": 3900}, {"smiles": "O=C(COC(=O)c1ncc(Cl)c(Cl)c1Cl)NNC(=O)c1ccccc1", "fluorescence intensity": 4100}, {"smiles": "CCOC(=O)c1ccc2c(c1)nc(C)n2CC", "fluorescence intensity": 2830}, {"smiles": "COc1ccc(NC(=O)CCCN2C(=O)C(c3ccccc3)Oc3cccnc32)cc1", "note": "(stereo not drawn)", "fluorescence intensity": 5260}, {"smiles": "CN(C)c1nc(N)nc(CSc2nnnn2-c2cccc3ccccc23)n1", "fluorescence intensity": "16800 (active)"}, {"smiles": "CCCCOc1ccc(-c2nnc(-c3ccco3)o2)cc1", "fluorescence intensity": "21200 (active)"}, {"smiles": "Cc1noc(C)c1COc1ccc2ccc(=O)oc2c1", "fluorescence intensity": 3400}, {"smiles": "CC1COC2C(O1)N(S(C)(=O)=O)CCN2S(C)(=O)=O", "note": "(stereo not drawn)", "fluorescence intensity": "25700 (active)"}, {"smiles": "COC(=O)c1ccc(CNC(=O)C2CCC(=O)N(Cc3ccccn3)C2)cc1", "note": "(stereo not drawn)", "fluorescence intensity": 4790}, {"smiles": "COc1cccc(NC(=O)C2(C)CCN2Cc2ccccc2Cl)c1", "note": "(stereo not drawn)", "fluorescence intensity": 3880}, {"smiles": "CCCNC(=O)COc1coc(CN2CCN(Cc3ccccc3)CC2)cc1=O", "fluorescence intensity": 5680}, {"smiles": "c1ccc(Cc2c(-c3ccco3)nc3c4ccccc4ccn23)cc1", "fluorescence intensity": 4810}, {"smiles": "Cc1occc1C(=O)Nc1cccc(S(=O)(=O)N2CCOCC2)c1", "fluorescence intensity": 3850}]}]}
